Pf growth 48h – P. falciparum growth inhibition at 48 hours (one generation) | 310,000 compounds, 5.9% hits | Potency, µM (titrated, usually from 28.7 µM), without a hit: top-dose activity change, negative = inhibition, most hits filed as inhibitors | P. falciparum luciferase growth in erythrocytes, 48 h; note: potency is the fitted concentration of half-maximal effect; % is set by controls: 0 for no effect and ±100 for the full control effect
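Luciferase-expressing parasites in RBCs, 2% Hct / 0.1% parasitemia final; RPMI 1640 + 0.5% Albumax; 37 C, 5% CO2, one generation; luminescence read-out, lower signal = inhibition.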
Cycloheximide cs – affects cycloheximide protein synthesis inhibition readout, counter-screen | cell reporter, cycloheximide protein synthesis inhibition counterscreen | max response, % | 300,000 compounds, 12% hits; in the data active = max response mostly above about 13%, no sharp cut-off; inactive = mostly below about 14%; note: read at 38.3 µM for the half of the compounds with a filed dose; 0% is about no effect
Pf growth 96h – P. falciparum growth inhibition at 96 hours. Potency, µM (top dose mostly 28.7 µM), for inactives: at the highest dose activity change, negative = inhibition, most hits filed as inhibitors. 320,000 compounds, 6.9% hits. P. falciparum luciferase reporter growth, 96 h; note: potency is the fitted concentration of half-maximal effect; % is set by controls: 0 for no effect and ±100 for the full control effect
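96 h incubation, 37 C, 5% CO2, of luciferase-reporter P. falciparum-infected RBCs (2% hematocrit, 0.05% parasitemia final) with test compounds; endpoint luminescence.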
Shiga inhibitor – Shiga toxin inhibition; inhibition, % at 38.7 µM; Vero cells, Shiga toxin protein synthesis inhibition reporter; AID 2315; 290,000 compounds, 9.2% hits; in the data active = inhibition mostly above about 28%, no sharp cut-off; inactive = mostly below about 43%; note: 0% is about no effect
LmPK inhibitor – inhibitors of Leishmania mexicana pyruvate kinase. Q27686. purified LmPK, Kinase-Glo ATP luminescence, 1 h. Potency, µM (highest dose often 57.5 µM), for inactives: top-dose activity change, negative = inhibition, hits mostly inhibitors. 290,000 compounds, 0.37% hits. AID 1721; note: potency is the fitted concentration of half-maximal effect; % is set by controls: 0 for no effect and ±100 for the full control effect
Target sequence (Q27686 whole entry, looked up): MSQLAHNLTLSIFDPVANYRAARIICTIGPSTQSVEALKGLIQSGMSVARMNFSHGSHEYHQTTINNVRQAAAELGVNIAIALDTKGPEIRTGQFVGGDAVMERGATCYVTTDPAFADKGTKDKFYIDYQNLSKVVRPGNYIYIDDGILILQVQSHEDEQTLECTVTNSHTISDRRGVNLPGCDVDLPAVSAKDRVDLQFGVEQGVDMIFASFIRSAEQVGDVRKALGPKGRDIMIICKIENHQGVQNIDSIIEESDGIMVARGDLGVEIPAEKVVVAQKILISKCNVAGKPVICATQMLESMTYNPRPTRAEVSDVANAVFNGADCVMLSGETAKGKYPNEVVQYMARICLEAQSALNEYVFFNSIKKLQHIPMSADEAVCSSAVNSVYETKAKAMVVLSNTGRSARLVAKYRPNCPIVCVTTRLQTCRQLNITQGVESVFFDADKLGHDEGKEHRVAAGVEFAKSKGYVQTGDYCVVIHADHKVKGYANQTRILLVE
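Kinase-Glo luminescence read after 1 h RT reaction of 0.1 nM LmPK with 0.5 mM PEP and 0.1 mM ADP. Activity scaled between uninhibited and enzyme-free controls.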
* hit, by the source's call; i = inactive; u = inconclusive; x = not tested or not shown; + = active, no number. The list is not random: actives were taken first. Their share in the collection is about 22%. Unless noted, calls come from the whole dose curve; as a rule, active = well fitted inhibition curve with a large enough effect; inconclusive = small, poorly fitted or top-dose-only effect, or another doubt; inactive = no such curve, though single readings can be large or run the other way.

SMILES	Pf growth 48h	Cycloheximide cs	Pf growth 96h	Shiga inhibitor	LmPK inhibitor
CC(=O)NC1C(=O)N=C(SCC(=O)NC2CCCCC2)NC1=O (stereo not given)	29%	22*	u	57*	-2%
CCOc1ccc2c(c1)C(c1ccc(C)cc1)=NNC(c1ccc(OC)cc1)=N2	u	25	x	34	2%
CC(C)c1ccc(/C=C/C(=O)CCC(=O)O)cc1	137%	43*	i	57	-4%
COc1ccc(N(C(=O)c2ccccc2C)S(=O)(=O)c2cccs2)cc1	u	0	8.3µM*	8	0%
N#Cc1ccccc1OCC(=O)NC(=O)NCc1ccco1	112%	26*	171%	57*	-1%
COCCN=C1N[C@@H](c2cccc(C(F)(F)F)c2)C(C(=O)OC)=C(C)N1Cc1ccccc1	u	0	4.7µM*	-4	-2%
COc1cc([N+](=O)[O-])c(C(=O)N2CCOCC2)c([N+](=O)[O-])c1	-13%	-5	u	-8	2%
COc1ccc(/C(N)=N/O)cc1O	26%	-5	-6%	12	-1%
O=C(NN=C1CCCCCCC1)c1ccc(F)cc1	-9%	24*	4%	76*	-3%
CCN(CC)S(=O)(=O)c1ccc(-n2cnc3cc(C)c(C)cc32)nc1	u	-2	u	-16	7%
COc1ccc(S(=O)(=O)N2CCOCC2)cc1NC(=O)CN1CCN(C)CC1	-25%	x	11%	x	x
CCCC(NC(=S)NCC1CCCO1)C12CC3CC(CC(C3)C1)C2 (stereo not given)	2.6µM*	-2	-1%	-8	1%
COC(=O)[C@@]1(Cc2ccccc2)[C@@H]2C(=CC(=O)[C@H]2CC(=O)C(=O)N(C)C)CN1C(=O)c1ccccc1	u	-7	10µM*	-21	5%
Clc1ccc(CSC(Cn2ccnc2)c2ccc(Cl)cc2Cl)cc1 (stereo not given)	2.1µM*	-3	2.9µM*	-10	6%
Cc1nc2ccc(NC(=S)NC(C)C)cc2nc1C	33%	20*	u	12	-2%
S=C(Sc1ccc(Cl)cc1)Sc1ccc(Cl)cc1	6.6µM*	21*	u	21	1%
Cc1ccc(-c2noc(CNC(=O)COc3ccccc3C)n2)cc1	16%	-2	-14%	-8	6%
O=C1/C(=C/c2cccs2)SC(=S)N1c1cccc(O)c1	69%	26*	22%	61	6%
Cc1ccc2c(c1)Cc1c(C(=O)NC3CCCCC3)nn(-c3ccc(Cl)cc3Cl)c1-2	x	-6	x	2	x
COCCNC(=O)CN1N=C(c2ccc(OC)cc2)CCC1=O	24%	-3	9%	-3	-3%
COc1ccc2nc(N/C(N)=N/C(=S)Nc3cccc(C)c3)nc(C)c2c1	u	-2	20%	7	0%
O=C(Nc1cc2c(cc1Br)OCCO2)c1ccco1	336%	40*	322%	+	-9%
CCCCCCn1c(=O)c(C(=O)Nc2ccncc2)c(O)c2ccccc21	2.9µM*	9	u	24	4%
COc1ccc(-c2nc3ccccc3n2Cc2ccccc2)cc1	x	25*	u	14	9%
COc1cnn(-c2ccccc2)c(=O)c1N(C)C	5%	10	34%	7	-11%
SMILES	Pf growth 48h	Cycloheximide cs	Pf growth 96h	Shiga inhibitor	LmPK inhibitor
Cc1cc(C)n2nc(C(=O)N/N=C/c3cn(C)nc3C)nc2n1	24%	-1	-3%	20	-6%
Cc1csc(NC(=O)c2ccc(S(=O)(=O)N(C)c3ccccc3)cc2)n1	u	34*	u	42*	-2%
COc1ccc(NC(=S)Nc2ccc(N)c([N+](=O)[O-])c2)cc1	21%	21*	x	42	-6%
Cc1nn2c(=O)cc(CSCC(=O)Nc3ccccc3F)nc2s1	10%	-1	u	-8	-3%
O=c1oc2ccc3ccccc3c2cc1-c1nnc(-c2ccccc2)o1	22%	42*	6%	19	0%
COc1ccc(S(=O)(=O)N2CCC(C(=O)Nc3ccc(S(=O)(=O)N4CCCC4)cc3)CC2)cc1OC	u	x	4.7µM*	x	x
CN(C)S(=O)(=O)Oc1ccc(C(=O)Nc2cccc(C(F)(F)F)c2)cc1	u	14	1.7µM*	18	7%
CC(=O)c1ccc(C(=O)N2CCCC(CNC(=O)c3ccccc3Cl)C2)cc1 (stereo not given)	6%	15*	-9%	19	0%
OCC1O[C@H](OC2C(CO)O[C@@](O)(CO)C2O)C(O)C(O)C1O (stereo not given in full)	1%	x	-5%	x	x
CCNC(=S)Nc1ccc(Cl)cc1Cl	7%	-3	-20%	35	0%
CCC(=O)NCc1c(C)c(C)n(Cc2ccccc2)c1-n1cccc1	u	21	u	-3	11%
